Here are results for 28 compounds from PubChem BioAssay (Tox21).

Test [1] in a line: qHTS RealTime-Glo MT Cell Viability Assay in HEK293 cells - 0 hour (AID 1224880). Further: nearly all actives have a fitted effect of over 45% in size. Further: potency means the concentration at half of the fitted maximal effect. On activity change, negative = cytotoxicity: top concentration of the series differs between compounds. The method in brief:
(§1)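 HEK293 cells mixed with RealTime-Glo reagents (NanoLuc plus cell-permeant prosubstrate) at 600 cells/well, preincubated 5 h at 37 C/5% CO2, then given 23 nL compound in DMSO. Nonlytic luminescence from viable cells was read at 0, 8, 16, 24, 32 and 40 h.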

A short description of test [2]: A CellTox Green Cytotoxicity Assay to monitor cytotoxicity in HEK293 cells - 32 hour (AID 1224881). Further: nearly all actives have a fitted effect of over 40% in size. Further: potency means the concentration at half of the fitted maximal effect. The method, boiled down:
(§2)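 HEK293 cells premixed with CellTox Green dye were seeded at 600 cells/well and left 5 h at 37 C/5% CO2 before pin transfer of 23 nL compound in DMSO. Fluorescence from dye bound to dead-cell DNA was read during 40 h treatment.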

A short description of test [3]: A CellTox Green Cytotoxicity Assay to monitor cytotoxicity in HepG2 cells - 0 hour (AID 1224882). Further: nearly all actives have a fitted effect of over 35% in size. The method in brief:
(§3)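 HepG2 cells were seeded together with the CellTox Green dye at 600 cells/well, left 5 h at 37 C/5% CO2, then given compounds in DMSO. Fluorescence from dye bound to dead-cell DNA was read repeatedly over 40 h of treatment at 37 C.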

Test [4] is described as follows: A CellTox Green Cytotoxicity Assay to monitor cytotoxicity in HEK293 cells - 8 hour (AID 1224884). Further: nearly all actives have a fitted effect of over 35% in size. The method in brief: as §2
Test [5] is described as follows: qHTS RealTime-Glo MT Cell Viability Assay in HepG2 cells - 16 hour (AID 1224885). Further: nearly all actives have a fitted effect of over 50% in size. The method in brief:
(§4)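 HepG2 cells (600/well) were dispensed with RealTime-Glo reagents, incubated 5 h at 37 °C, then treated with compounds in DMSO for up to 40 h. Nonlytic NanoLuc luminescence reflecting viable cells was read at each stated time point.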

Test [6] is described as follows: qHTS RealTime-Glo MT Cell Viability Assay in HEK293 cells - 24 hour (AID 1224886). Further: nearly all actives have a fitted effect of over 50% in size. Further: potency means the concentration at half of the fitted maximal effect. On activity change, negative = cytotoxicity: top concentration of the series differs between compounds. The method, boiled down: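 HEK293 cells seeded with NanoLuc/prosubstrate reagent, rested 5 h at 37 C, then dosed and kept at 37 C up to 40 h. Nonlytic real-time luminescence from viable cells read at 0, 8, 16, 24, 32 and 40 h.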
Test [7] in a line: qHTS RealTime-Glo MT Cell Viability Assay in HEK293 cells - 8 hour (AID 1224887). Further: nearly all actives have a fitted effect of over 50% in size. Further: potency means the concentration at half of the fitted maximal effect. On activity change, negative = cytotoxicity: top concentration of the series differs between compounds. The method in brief:
as §1

Test [8] can be described thus: A CellTox Green Cytotoxicity Assay to monitor cytotoxicity in HEK293 cells - 16 hour (AID 1224888). Further: nearly all actives have a fitted effect of over 35% in size. The method, boiled down: as §2
Test [9] can be described thus: qHTS RealTime-Glo MT Cell Viability Assay in HepG2 cells - 0 hour (AID 1224889). Further: nearly all actives have a fitted effect of over 50% in size. The method, boiled down:
as §4

Test [10] is described as follows: A CellTox Green Cytotoxicity Assay to monitor cytotoxicity in HepG2 cells - 32 hour (AID 1224883). Further: nearly all actives have a fitted effect of over 50% in size. Further: potency means the concentration at half of the fitted maximal effect. The method, boiled down: as §3

Where “and” joins values, the source holds several entries; their conditions need not be identical. Equal entries are not always repeated. Records with an inconclusive call do not appear. A structure can be active in one record and inactive in another. Calls of active or inactive are those of the source. The call rests on the fitted dose curve; in most records, active means well fitted curve in the direction sought with a large enough effect in the repeat runs; inconclusive means weak or mixed curves; inactive means no such curve, though single readings can be large; an effect the other way counts as inactive or inconclusive.
On the % scale 0 is the no-effect control and ±100 the full control effect.

Consider `CC1C(=O)C[C@]2(C(C)C)C[C@H]12` (some centres undefined), for which the Potency entry in test [1], in test [2], in test [3], in test [4], in test [5] and in test [6] was “inactive” each time. For the same compound, the Potency result in test [7], in test [8] and in [9] was “inactive” throughout.

`O=C(O)CC(Cl)C(=O)O` (centres undefined): the Potency result in test [1], in test [2], in test [3], in test [4], in test [5] and in [6] was “inactive” each time. Besides, the Potency result in test [7], in test [8] and in [9] was “inactive” in each case.

`c1ccc(CN2CCNCC2)cc1`: the Potency result in [1], in [2], in test [3], in test [4], in test [5] and in [6] was “inactive” throughout. Moreover, the Potency entry in [7], in test [8] and in [9] was “inactive” each time.

In the case of `O=C1NCN(c2ccccc2)C12CCN(CCCOc1ccc(F)cc1)CC2`, the Potency entry in test [1], in [2], in test [3], in [4], in test [5] and in test [7] was “inactive” each time. The Potency result in test [8] and in test [9] was “inactive” in each case.

For `C[C@@H]1CC[C@H]2[C@@H](C)C(=O)O[C@@H]3O[C@@]4(C)CC[C@@H]1[C@]32OO4`, the Potency entry in test [1], in test [2], in test [3], in test [4], in test [5] and in [6] was “inactive” throughout. The Potency entry in test [7], in [8] and in [9] was “inactive” in each case.

In the case of `O=C(CBr)OCc1ccccc1`, the Potency entry in test [1], in test [2], in [3], in test [4], in [5] and in test [7] was “inactive” each time. The Potency result in test [8] and in test [9] was “inactive” throughout.

In the case of `CCCCN(N=O)C(=N)N[N+](=O)[O-]`, the Potency entry in test [1], in test [2], in [3], in [4], in test [5] and in test [6] was “inactive” each time. The Potency entry in test [7], in test [8] and in [9] was “inactive” throughout.

On to `O=C(C(Cl)(Cl)Cl)C(Cl)(Cl)Cl`, for which the Potency entry in [1], in test [2], in [3], in test [5], in [6] and in [7] was “inactive” throughout. Moreover, the Potency entry in [8] and in test [9] was “inactive” throughout.

For `O=C(Nc1ccccc1)Nc1ccnc(Cl)c1`, the Potency entry in test [1], in test [2], in test [3], in [4], in [5] and in test [8] was “inactive” each time. In test [6], the Potency is 19.5 µM (active).

For the compound `O=C(CBr)c1ccccc1`, the Potency entry in test [1], in test [2], in test [3], in test [10], in test [5] and in [6] was “inactive” in each case. Besides, the Potency result in [7], in [8] and in [9] was “inactive” each time.

Take `CCCCC(CC)COP(=O)(Oc1ccccc1)Oc1ccccc1` (centres undefined): the Potency entry in test [1], in test [2], in [3], in [10], in [5] and in test [7] was “inactive” each time. Also, the Potency result in test [8] and in [9] was “inactive” throughout.

As to `CCn1cc[n+](C)c1`, the Potency entry in test [1], in test [2], in [3], in test [10], in test [5] and in [7] was “inactive” throughout. In addition, the Potency entry in test [8] and in test [9] was “inactive” throughout. For the same compound, the Potency result in test [6] is “inactive and 1.75 µM (active)”.

Turning to `CN1C[C@H](CNC(=O)OCc2ccccc2)C[C@@H]2c3cccc4c3c(cn4C)C[C@H]21`, the Potency entry in [1], in test [2], in test [3], in [4], in [8] and in test [9] was “inactive” in each case. Moreover, in [6], the Potency is 21.3 µM (active).

With `N#Cc1cc(I)c(O)c(I)c1`, the Potency result in [1], in test [2], in [3], in test [10], in test [5] and in [7] was “inactive” each time. In addition, the Potency result in test [8] and in [9] was “inactive” each time.

As for `O=C(Nc1ccccc1)Nc1cnns1`, the Potency result in test [1], in [2], in test [3], in test [4], in [5] and in [8] was “inactive” in each case. Besides, in test [9], the Potency entry is “inactive”. Further, the Potency in [6] was 24.5 µM (active).

For the compound `CCC(COC(=O)c1cc(OC)c(OC)c(OC)c1)(c1ccccc1)N(C)C` (centres undefined), the Potency result in test [1], in test [2], in test [3], in test [10], in test [5] and in test [8] was “inactive” each time. In addition, the Potency entry in test [9] was “inactive”. Also, the Potency in test [7] is 26.8 µM (active).

Take `CCOP(=S)(Oc1ccc([N+](=O)[O-])cc1)c1ccccc1` (centres undefined): the Potency entry in [1], in [2], in test [3], in test [4], in test [5] and in test [6] was “inactive” each time. Further, the Potency result in test [7], in [8] and in [9] was “inactive” throughout.

In the case of `CO[C@@H]1[C@H](OC(=O)NC(=O)CCl)CC[C@]2(CO2)[C@H]1[C@@]1(C)O[C@@H]1CC=C(C)C`, the activity change, negative = cytotoxicity in test [1] was 1.11% [at 15.8 µM] (inactive); in [6], 14.6% [at 15.8 µM] (inactive); in test [7], 6.68% [at 15.8 µM] (inactive); in [9], 0.756% [at 15.8 µM] (inactive). The cytotoxicity increase in [2] was -3.65% [at 15.8 µM] (inactive); in [4], -6.32% [at 15.8 µM] (inactive). The cytotoxicity in test [3] was 1.46% [at 15.8 µM] (inactive). The activity change, negative = cytotoxic in test [5] was 1.78% [at 15.8 µM] (inactive). Also, the activity change in test [8] is -10.6% [at 15.8 µM, stronger effect = higher value] (inactive).

As to `Cn1cc[n+](C)c1` (tested in a mixture with another compound), the Potency result in test [1], in test [2], in [3], in test [4], in test [5] and in [6] was “inactive” in each case. For the same compound, the Potency result in test [7], in test [8] and in [9] was “inactive” each time.

`CS/C(C)=N/OC(=O)N(C)SN(C)C(=O)O/N=C(\C)SC`: the Potency result in test [1], in test [3] and in [9] was “inactive” in each case. The Potency in test [2] is 54.9 µM (active); in test [10], 54.9 µM (active); in test [6], 49 µM (active); in [7], 43.6 µM (active).

On to `CCCN(CCCl)c1c([N+](=O)[O-])cc(C(F)(F)F)cc1[N+](=O)[O-]`, for which the Potency entry in test [1], in test [2], in [3], in [10], in test [5] and in test [6] was “inactive” in each case. For the same compound, the Potency entry in [8] and in test [9] was “inactive” in each case. For the same compound, the Potency in test [7] was 38.9 µM (active).

With `Nc1nc(N)nc(N)n1`, the Potency entry in [1], in [2], in test [3], in test [4], in test [5] and in [6] was “inactive” each time. In addition, the Potency entry in [7], in [8] and in test [9] was “inactive” in each case.

Turning to `O=C(O)C1(c2ccc3c(c2)OC[C@H](Cc2ccc(-c4ccccc4)cc2)[C@H]3O)CCCC1`, the Potency result in [1], in test [3], in [5] and in test [9] was “inactive” throughout. Moreover, the Potency was 34.7 µM (active) in test [2] and 43.6 µM (active) in test [10].

As for `S=C=NCc1ccccc1`, the Potency result in test [1], in test [3], in [5], in test [8] and in test [9] was “inactive” throughout. In addition, the Potency in [2] is 49.5 µM (active); in [6], 24.8 µM (active).

With `N#CCC#N`, the Potency result in test [1], in [2], in [3], in test [10], in [5] and in [7] was “inactive” each time. Further, the Potency result in [8] and in test [9] was “inactive” throughout.

On to `Clc1cc(Cl)c(Cl)c(Cl)c1`, for which the Potency entry in [1], in test [2], in test [3], in test [4], in [5] and in test [6] was “inactive” each time. Further, the Potency result in test [7], in [8] and in [9] was “inactive” throughout.

In the case of `O=C1CN=C(c2ccccc2)c2cc(Cl)ccc2N1CC1CC1`, the Potency in test [1] was 16.3 µM (active). Besides, the Potency result in test [2], in test [3], in test [4], in test [5] and in test [8] was “inactive” each time.

Turning to `CC(C)(C)C(O)C(Oc1ccc(Cl)cc1)n1cncn1` (centres undefined), the Potency entry in test [1], in [2], in test [3], in [4], in test [5] and in [8] was “inactive” each time. The Potency result in [9] is “inactive”. In addition, the Potency in [6] was 12.3 µM (active).
